This passage reports AC50 and outcome results from PubChem BioAssay (EPA / NIEHS).

Assay [1] is described as follows: CEETOX_H295R_CORTIC: CeeTox H295R High-throughput Steroidogenesis Assay for Corticosterone (CORTIC) (AID 2283437).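 For AC50: human H295R adrenal cells prestimulated with forskolin before chemical exposure.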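 Note: corticosterone secreted into medium quantified by mass spectrometry.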 The conditions noted are these: actives raise or lower the signal. The method, boiled down: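 H295R adrenal cells prestimulated 48 hours with 10 uM forskolin, then exposed 48 hours to chemical in 0.1% DMSO. Corticosterone in medium measured by HPLC-MS/MS after MTBE extraction; MTT viability in the same wells; bidirectional fit versus DMSO.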

A short description of assay [2]: CEETOX_H295R_CORTISOL: CeeTox H295R High-throughput Steroidogenesis Assay for Cortisol (AID 2283438).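 Note: cortisol secreted into medium quantified by LC-MS/MS.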 The conditions noted are these: actives raise or lower the signal. The method, boiled down: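 Forskolin-primed H295R cells (10 uM, 48 h) treated 48 h with test chemical in 0.1% DMSO. Cortisol in medium quantified by MTBE extraction and HPLC-MS/MS; bidirectional fit vs DMSO, MTT viability in same wells.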

Assay [3] can be described thus: CEETOX_H295R_DOC: CeeTox H295R High-throughput Steroidogenesis Assay for DOC (AID 2283439). As to conditions: actives raise or lower the signal. The method, boiled down: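 H295R cells prestimulated 48 h with 10 uM forskolin, then exposed 48 h to test chemical (0.1% DMSO final). Medium 11-deoxycorticosterone measured by HPLC-MS/MS after MTBE extraction; bidirectional fit vs DMSO, viability checked by MTT in same wells.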

A short description of assay [4]: CEETOX_H295R_ESTRADIOL: CeeTox H295R High-throughput Steroidogenesis Assay for Estradiol (AID 2283440).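 Note: estradiol secreted into medium quantified by LC-MS/MS after dansyl derivatisation.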 As to conditions: actives raise or lower the signal. The method, boiled down: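 H295R, 48 h forskolin (10 uM) prestim → 48 h compound, 0.1% DMSO final. Estradiol in medium: MTBE extraction, dansyl chloride derivatization, LC-MS/MS. Fit bidirectional vs DMSO baseline; MTT viability in same wells.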

The nature of assay [5]: CEETOX_H295R_ESTRONE: CeeTox H295R High-throughput Steroidogenesis Assay for Estrone (AID 2283441).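 Note: estrone secreted into medium measured by LC-MS/MS after dansyl derivatization.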 As to conditions: actives raise or lower the signal. The method in brief: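 H295R cells prestimulated 48 h with 10 uM forskolin, then exposed 48 h to chemicals in 0.1% DMSO final; estrone in medium extracted with MTBE, dansyl-derivatized, quantified by HPLC-MS/MS; bidirectional fitting versus DMSO, viability by MTT.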

A short description of assay [6]: CEETOX_H295R_PROG: CeeTox H295R High-throughput Steroidogenesis Assay for Progesterone (PROG) (AID 2283442).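 For AC50: human H295R adrenal cells primed with 10 µM forskolin before dosing.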 As to conditions: actives raise or lower the signal. The method, boiled down: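 Progesterone read-out: HPLC-MS/MS on MTBE extracts of conditioned medium after 48 h chemical exposure of forskolin-primed (10 uM, 48 h) H295R cells. Gain or loss of signal was fitted relative to DMSO baseline.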

Read-out in assay [7]: Tumor necrosis factor receptor superfamily member 6 (Homo sapiens) (UniProt P25445)
Nature of the assay: LTEA_HepaRG_FAS: Life Technologies and Expression Analysis (LTEA) Assay for Fas cell surface death receptor (FAS) using HepaRG (AID 2283447). As to conditions: mRNA level, 48 h; actives raise or lower the signal. The method, boiled down: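 Differentiated HepaRG cells in serum-free induction medium were exposed 48 h to 8 half-log concentrations up to 100 uM in 0.5% DMSO, in duplicate. FAS mRNA was measured by qRT-PCR normalised to ACTB, GAPDH and POLR2A; bidirectional fit versus DMSO.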

Read-out in assay [8]: Fatty acid synthase (Homo sapiens) (UniProt P49327)
Description: LTEA_HepaRG_FASN: Life Technologies and Expression Analysis (LTEA) Assay for Fatty Acid Synthase (FASN) using HepaRG (AID 2283448). The conditions noted are these: mRNA level, 48 h; actives raise or lower the signal. The method, boiled down: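 Differentiated HepaRG cells in serum-free induction medium exposed 48 h in duplicate to eight half-log concentrations, top 100 uM, 0.5% DMSO. FASN mRNA by qRT-PCR normalised to ACTB, GAPDH, POLR2A; bidirectional fit versus DMSO.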

Read-out in assay [9]: Cyclin D2 (CCND2), CCND2 (gene 894)
Description: LTEA_HepaRG_CCND2: Life Technologies and Expression Analysis (LTEA) Assay for Cyclin D2 (CCND2) using HepaRG (AID 2283449).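 Note: CCND2 transcript measured by TaqMan qRT-PCR and normalised to three housekeeping genes.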 As to conditions: mRNA level, 48 h; actives raise or lower the signal. The method in brief: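 Chemicals in 0.5% DMSO, eight half-log concentrations from 100 uM top, were applied in duplicate for 48 h to human HepaRG cells in serum-free induction medium. CCND2 mRNA by TaqMan qRT-PCR, normalised to ACTB/GAPDH/POLR2A; bidirectional fit versus DMSO.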

Read-out in assay [10]: Cyclin Dependent Kinase Inhibitor 1A (CDKN1A), CDKN1A (gene 1026)
Description: LTEA_HepaRG_CDKN1A: Life Technologies and Expression Analysis (LTEA) Assay for Cyclin Dependent Kinase Inhibitor 1A (CDKN1A) using HepaRG (AID 2283450). As to conditions: mRNA level, 48 h; actives raise or lower the signal. The method in brief:
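HepaRG, 48 h dosing, 8-pt half-log series from 100 uM top, 0.5% DMSO vehicle, duplicates. Readout: TaqMan qRT-PCR of CDKN1A transcript, housekeeping-normalized (ACTB, GAPDH, POLR2A). Up/down curve fit relative to DMSO.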

Read-out in assay [11]: Cyclin D1 (CCND1), CCND1 (gene 595)
Description: LTEA_HepaRG_CCND1: Life Technologies and Expression Analysis (LTEA) Assay for Cyclin D1 (CCND1) using HepaRG (AID 2283451). As to conditions: mRNA level, 48 h; actives raise or lower the signal. The method, boiled down:
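qRT-PCR (Fluidigm 96.96 array) read-out of transcript level, housekeeping-normalized (ACTB/GAPDH/POLR2A). HepaRG cells, 48 h chemical exposure, 8-point half-log series from 100 uM, 0.5% DMSO vehicle; gain or loss relative to DMSO baseline.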

Read-out in assay [12]: flavin-containing dimethylaniline monooxygenases 3 (FMO3), FMO3 (gene 2328)
Nature of the assay: LTEA_HepaRG_FMO3: Life Technologies and Expression Analysis (LTEA) Assay for flavin-containing dimethylaniline monooxygenases 3 (FMO3) using HepaRG (AID 2283453). The conditions noted are these: mRNA level, 48 h; actives raise or lower the signal. The method in brief:
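Differentiated HepaRG cells in serum-free induction medium, exposed 48 h in duplicate to 8 half-log concentrations up to 100 uM in 0.5% DMSO. FMO3 mRNA by qRT-PCR, normalized to ACTB, GAPDH, POLR2A; bidirectional fit vs DMSO.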

Read-out in assay [13]: Cytochrome P450 (CYP1A1), CYP1A1 (gene 1543)
Description: LTEA_HepaRG_CYP1A1: Life Technologies and Expression Analysis (LTEA) Assay for Cytochrome P450 (CYP1A1) using HepaRG (AID 2283454). The conditions noted are these: mRNA level, 48 h; actives raise or lower the signal. The method in brief: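 qRT-PCR read-out: CYP1A1 transcript normalized to three housekeeping genes, fitted bidirectionally against 0.5% DMSO vehicle baseline. Human HepaRG cells, 48 h chemical exposure, 8-point half-log series topping at 100 uM.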

Read-out in assay [14]: CFLAR gene, CFLAR (gene 8837)
Nature of the assay: LTEA_HepaRG_CFLAR: Life Technologies and Expression Analysis (LTEA) Assay for CFLAR gene using HepaRG (AID 2283455). The conditions noted are these: mRNA level, 48 h; actives raise or lower the signal. The method in brief: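 Differentiated HepaRG cells in serum-free induction medium were exposed 48 h in duplicate to eight half-log concentrations up to 100 uM in 0.5% DMSO; mRNA measured by TaqMan qRT-PCR, normalized to ACTB, GAPDH, POLR2A; bidirectional fitting versus DMSO.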

Read-out in assay [15]: Forkhead box O1 (FOXO1), FOXO1 (gene 2308)
Description: LTEA_HepaRG_FOXO1: Life Technologies and Expression Analysis (LTEA) Assay for Forkhead box O1 (FOXO1) using HepaRG (AID 2283456). The conditions noted are these: mRNA level, 48 h; actives raise or lower the signal. The method, boiled down: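 Differentiated HepaRG cells, in serum-free induction medium with 0.5% DMSO, exposed 48 h in duplicate to 8-point half-log series from 100 uM. FOXO1 mRNA measured by TaqMan qRT-PCR, normalized to ACTB, GAPDH, POLR2A; bidirectional fit versus DMSO.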

Read-out in assay [16]: growth arrest and DNA damage 45 (GADD45A), GADD45A (gene 1647)
Description: LTEA_HepaRG_GADD45A: Life Technologies and Expression Analysis (LTEA) Assay for growth arrest and DNA damage 45 (GADD45A) using HepaRG (AID 2283458). As to conditions: mRNA level, 48 h; actives raise or lower the signal. The method in brief:
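Differentiated HepaRG cells exposed 48 h in serum-free induction medium to 8 concentrations, top 100 uM in half-log steps, 0.5% DMSO. GADD45A mRNA quantified by qRT-PCR, normalized to ACTB, GAPDH and POLR2A; bidirectional fit versus DMSO.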

Read-out in assay [17]: Forkhead box O3 (FOXO3), FOXO3 (gene 2309)
Description: LTEA_HepaRG_FOXO3: Life Technologies and Expression Analysis (LTEA) Assay for Forkhead box O3 (FOXO3) using HepaRG (AID 2283459). As to conditions: mRNA level, 48 h; actives raise or lower the signal. The method, boiled down:
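Differentiated human HepaRG cells, 48 h post-plating, exposed in duplicate for 48 h in serum-free induction medium; 8-point half-log series from 100 uM in 0.5% DMSO. FOXO3 mRNA by TaqMan qRT-PCR, normalized to ACTB/GAPDH/POLR2A; bidirectional fit versus DMSO.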

Read-out in assay [18]: catalase (CAT), CAT (gene 847)
Nature of the assay: LTEA_HepaRG_CAT: Life Technologies and Expression Analysis (LTEA) Assay for catalase (CAT) using HepaRG (AID 2283452). As to conditions: mRNA level, 48 h; actives raise or lower the signal. The method, boiled down: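 HepaRG cells in serum-free induction medium, 0.5% DMSO vehicle, exposed 48 h in duplicate over 8 half-log concentrations from 100 uM. CAT mRNA measured by qRT-PCR, normalized to ACTB, GAPDH, POLR2A; bidirectional fit versus DMSO.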

Calls of active or inactive are those of the source. Rule for the calls: active = hit-call score of the fitted dose curve at least 0.9, where 1 is the maximum; inactive = score below 0.9.

Fatty acid synthase (Homo sapiens), sequence (P49327 whole entry, looked up): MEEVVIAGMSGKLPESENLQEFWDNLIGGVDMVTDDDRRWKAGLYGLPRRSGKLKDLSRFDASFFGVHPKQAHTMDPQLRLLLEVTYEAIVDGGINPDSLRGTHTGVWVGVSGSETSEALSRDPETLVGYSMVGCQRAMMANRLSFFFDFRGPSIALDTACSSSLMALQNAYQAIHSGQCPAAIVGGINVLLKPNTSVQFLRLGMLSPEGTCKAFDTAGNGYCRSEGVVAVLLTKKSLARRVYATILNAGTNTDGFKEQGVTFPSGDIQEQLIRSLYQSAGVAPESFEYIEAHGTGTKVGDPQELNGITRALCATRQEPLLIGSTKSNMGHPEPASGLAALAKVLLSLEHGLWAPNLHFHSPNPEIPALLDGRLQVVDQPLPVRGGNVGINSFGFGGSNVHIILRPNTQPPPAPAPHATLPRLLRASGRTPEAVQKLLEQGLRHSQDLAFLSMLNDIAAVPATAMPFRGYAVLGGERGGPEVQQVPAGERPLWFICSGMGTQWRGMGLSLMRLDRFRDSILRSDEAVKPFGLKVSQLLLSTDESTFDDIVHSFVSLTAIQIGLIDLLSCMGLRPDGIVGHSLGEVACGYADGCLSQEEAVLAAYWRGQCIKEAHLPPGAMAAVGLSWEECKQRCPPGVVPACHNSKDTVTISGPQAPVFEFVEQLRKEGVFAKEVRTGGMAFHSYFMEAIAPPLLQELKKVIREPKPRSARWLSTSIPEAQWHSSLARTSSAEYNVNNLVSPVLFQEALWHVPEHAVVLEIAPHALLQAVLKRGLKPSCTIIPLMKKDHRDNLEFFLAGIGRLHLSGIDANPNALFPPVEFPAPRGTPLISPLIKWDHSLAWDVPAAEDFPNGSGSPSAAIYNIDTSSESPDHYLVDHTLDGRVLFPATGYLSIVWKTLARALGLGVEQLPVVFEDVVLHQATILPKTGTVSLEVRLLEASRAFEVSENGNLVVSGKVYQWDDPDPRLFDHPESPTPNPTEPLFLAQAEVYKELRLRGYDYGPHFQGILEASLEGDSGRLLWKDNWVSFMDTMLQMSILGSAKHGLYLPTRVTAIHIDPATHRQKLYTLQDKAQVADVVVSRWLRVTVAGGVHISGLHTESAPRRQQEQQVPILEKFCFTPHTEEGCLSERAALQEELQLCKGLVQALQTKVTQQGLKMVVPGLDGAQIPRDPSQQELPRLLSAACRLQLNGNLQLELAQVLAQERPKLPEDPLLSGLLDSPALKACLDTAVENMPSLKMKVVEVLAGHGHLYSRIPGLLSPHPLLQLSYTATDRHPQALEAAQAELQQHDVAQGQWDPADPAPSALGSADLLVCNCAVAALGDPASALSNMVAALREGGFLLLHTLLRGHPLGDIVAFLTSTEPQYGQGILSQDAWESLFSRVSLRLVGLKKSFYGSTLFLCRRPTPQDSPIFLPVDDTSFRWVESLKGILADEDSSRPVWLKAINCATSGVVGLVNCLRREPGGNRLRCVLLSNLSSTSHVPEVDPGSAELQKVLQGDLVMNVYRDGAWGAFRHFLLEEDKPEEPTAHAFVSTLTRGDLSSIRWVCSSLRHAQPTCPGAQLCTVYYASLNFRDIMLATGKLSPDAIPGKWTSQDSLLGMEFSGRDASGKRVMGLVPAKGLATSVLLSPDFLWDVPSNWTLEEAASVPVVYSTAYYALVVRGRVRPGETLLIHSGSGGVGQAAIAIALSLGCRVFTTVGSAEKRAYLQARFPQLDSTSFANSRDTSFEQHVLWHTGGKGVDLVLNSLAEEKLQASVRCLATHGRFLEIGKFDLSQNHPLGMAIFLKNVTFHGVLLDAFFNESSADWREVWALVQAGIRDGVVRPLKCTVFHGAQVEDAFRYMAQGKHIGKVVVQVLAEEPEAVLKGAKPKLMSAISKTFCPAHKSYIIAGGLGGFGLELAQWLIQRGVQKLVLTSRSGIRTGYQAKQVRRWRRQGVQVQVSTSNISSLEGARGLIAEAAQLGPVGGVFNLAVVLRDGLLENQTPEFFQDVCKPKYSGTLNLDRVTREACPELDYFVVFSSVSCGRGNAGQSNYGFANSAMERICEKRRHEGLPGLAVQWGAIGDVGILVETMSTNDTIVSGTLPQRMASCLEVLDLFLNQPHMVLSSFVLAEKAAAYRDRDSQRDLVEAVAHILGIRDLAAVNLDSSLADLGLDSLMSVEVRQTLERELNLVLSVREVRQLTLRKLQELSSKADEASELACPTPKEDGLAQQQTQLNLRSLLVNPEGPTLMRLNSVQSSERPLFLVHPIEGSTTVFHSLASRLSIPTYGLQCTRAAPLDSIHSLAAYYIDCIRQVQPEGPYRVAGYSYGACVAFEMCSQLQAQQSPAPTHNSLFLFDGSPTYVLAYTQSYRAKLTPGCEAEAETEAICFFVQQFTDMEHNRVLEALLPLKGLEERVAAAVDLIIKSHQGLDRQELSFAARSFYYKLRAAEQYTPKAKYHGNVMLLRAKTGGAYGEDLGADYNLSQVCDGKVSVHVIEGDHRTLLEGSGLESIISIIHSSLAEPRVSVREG

As for `CCNP(=S)(OC)O/C(C)=C/C(=O)OC(C)C` (stereo not given), the AC50 in assay [1] is 50 µM (active); in assay [3] it was 50 µM (active); in assay [6], 50 µM (active); in assay [8], 36.3 µM (active); in assay [13] it was 14.3 µM (active). For the same molecule, the call in assay [2], in [4], in [5], in [7], in [9] and in [10] was inactive. The call in assay [11], in assay [12], in assay [14], in [15], in assay [16] and in assay [17] was inactive.
On to `CCOC(=O)C(C)OC(=O)c1cc(Oc2ccc(C(F)(F)F)cc2Cl)ccc1[N+](=O)[O-]` (stereo not given), for which the result in assay [1], in assay [2], in assay [3], in assay [4], in assay [5] and in assay [6] was inactive. For the same molecule, the molecule was classed as inactive in [7], in assay [10], in [11], in [18], in assay [12] and in assay [14]. Further, the result in [15] and in assay [17] was inactive. Besides, the AC50 in assay [8] is 35.1 µM (active); in assay [13], 50 µM (active); in assay [16], 50 µM (active).
In the case of `Clc1nc(Cl)nc(Nc2ccccc2Cl)n1`, the molecule was classed as inactive in assay [1], in assay [2], in [4], in [5], in [6] and in assay [8]. In addition, the result in [9], in assay [10], in assay [11], in assay [12], in assay [14] and in [15] was inactive. Besides, the result in [16] and in [17] was inactive. Moreover, the AC50 in assay [3] was 2.71 µM (active); in assay [13], 25.5 µM (active).

A word on the AC50: it is the concentration at which the activity in the assay is half-maximal.
